# Assay results: PubChem BioAssay AID651658 (Broad Institute, 2012)
# About 5,100 (1.5%) of roughly 340,000 compounds were called active.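 The calls were made as follows: active = mean Tm shift, scaled 0 neutral to 100 positive control, at about 1.3% or above, every replicate too (limit read from the data); inconclusive = no clear call, values can overlap the other calls; inactive = the rest.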 The entries come from a sample that favours actives as a whole.
# Target: Fibroblast growth factor 22 (Homo sapiens) (UniProt Q9HCT0)
# Sequence (Q9HCT0 whole entry, looked up): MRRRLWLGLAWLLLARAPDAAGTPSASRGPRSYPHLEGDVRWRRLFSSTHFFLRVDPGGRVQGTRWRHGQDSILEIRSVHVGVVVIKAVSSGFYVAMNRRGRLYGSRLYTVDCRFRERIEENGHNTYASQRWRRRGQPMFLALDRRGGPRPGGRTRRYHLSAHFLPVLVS
# Assay: binders of human FGF22 protein, primary screen, FGF22 synaptogenesis inhibitor project, biophysical, thermal shift, single point (AID 651658)
# Details: recombinant FGF22 thermal shift, SYPRO orange fluorescence; at 9.99 µM; active compounds read high; percent of sucrose octasulfate shift, DMSO zero
row,SMILES,"activity (Tm shift, normalised)"
1,Cc1ccc(-c2ccc(/C=N/NC(=O)CN3CCOCC3)o2)cc1[N+](=O)[O-],-0.102% (inactive)
2,CC1CCN(S(=O)(=O)c2ccc3c(c2)n(C)c(=O)n3C)CC1,0.113% (inactive)
3,COc1cccc(-c2ccc([C@@H]3[C@@H](C#N)N(C(=O)c4ccccn4)[C@H]3CO)cc2)c1,-0.024% (inactive)
4,O=C(NCCc1c[nH]c2ccccc12)C(=O)NCC1CCCO1 (stereo not drawn),1.53% (active)
5,Cc1ccc(NC(=O)Nc2cccnc2)cc1,1.35% (active)
6,C/C=C/c1ccc([C@@H]2[C@H](CO)N(CC3CCOCC3)C23CN(S(=O)(=O)CC)C3)cc1,-0.282% (inactive)
7,Cc1ccc(C2=Nc3c(ccc4ccccc34)C(c3ccncc3)=NN2)cc1,44% (active)
8,CS(=O)(=O)Nc1cccc(C2=NN(S(=O)(=O)c3ccccc3)C(c3cccs3)C2)c1 (stereo not drawn),0.242% (inactive)
9,Cn1cc(-c2ccccc2)cc(C#N)c1=O,0.065% (inactive)
10,CCc1ccccc1NC(=O)CSc1nnc(-c2ccncc2)o1,-0.04% (inactive)
11,O=C(COC(=O)c1cc2c(s1)CCCC2)NCc1ccccc1Cl,2.24% (active)
12,Fc1ccc(-c2ccc(NCCN3CCOCC3)nn2)cc1,-0.028% (inactive)
13,COc1ccc2c(c1)CCc1cn3ncc(C#N)c3nc1-2,-0.072% (inactive)
14,COc1ccc2c3c([nH]c2c1)[C@H](CO)N(Cc1ccccc1)CC31CCN(C(=O)c2ccccn2)CC1,-0.204% (inactive)
15,CCCNC(=O)N(C)C[C@H]1Oc2ncc(-c3ccccc3F)cc2C(=O)N([C@@H](C)CO)C[C@H]1C,0.186% (inactive)
16,O=C(COC(=O)c1ccc(O)cc1O)c1ccc2c(c1)OCCO2,0.444% (inactive)
17,CCCN1C2CCCC1CC(NC(=O)c1cccc(OC)c1)C2 (stereo not drawn),-0.224% (inactive)
18,O=C(NC(=S)N1CCc2ccccc21)c1ccco1,0.306% (inactive)
19,Cn1nc(C(F)(F)F)c(-c2ccc(F)cc2)c1NC(=O)CSCC(=O)O,-0.085% (inactive)
20,C[C@H](CO)N1C[C@H](C)[C@H](CN(C)Cc2ccc(C(=O)Nc3ccccc3N)cc2)Oc2c(NC(=O)Nc3ccccc3)cccc2C1=O,-0.326% (inactive)
21,C[C@@H](O)C#Cc1ccc([C@H]2[C@H](CO)N3CCCCN(C(=O)c4ccc(F)cc4)C[C@@H]23)cc1,0.261% (inactive)
22,COc1ccc(Cc2nnc(N/N=C/c3ccccc3O)[nH]c2=O)cc1OC,0.017% (inactive)
23,Nc1nonc1-n1nnc(C(=O)N/N=C/C2CCCCC2)c1-c1ccccc1,0.34% (inactive)
24,CC(C)c1nc2sc3c(c2c(=O)n1N)CC(C)(C)OC3,42.9% (active)

row,SMILES,"activity (Tm shift, normalised)"
1,O=S(=O)(c1ccccc1)c1nc(-c2ccccc2)oc1NCCCN1CCOCC1,0.296% (inactive)
2,COc1cc(C(=O)N2CCN(C/C=C/c3ccccc3)CC2)cc(OC)c1C,0.444% (inactive)
3,CCNC(=O)C1(C)CCCN(C(=O)c2ccc3ccccc3n2)C1 (stereo not drawn),-0.027% (inactive)
4,CCC(=O)N(C)C[C@@H]1Oc2ncc(C#Cc3cccnc3)cc2C(=O)N([C@@H](C)CO)C[C@@H]1C,0.101% (inactive)
5,O=C1OCC2=C1C(c1ccccc1)CC(=O)N2c1cccc(F)c1 (stereo not drawn),43.2% (active)
6,COc1ccccc1/C=C/CN1CCC(CO)(Cc2ccccc2)CC1,43.2% (active)
7,COc1ccc2c3c(n(C)c2c1)[C@@H](CO)N(C(=O)Nc1ccccc1F)CC31CCN(C(=O)c2ccccc2F)CC1,-0.032% (inactive)
8,C[C@@H]1CN([C@@H](C)CO)C(=O)Cc2cc(NC(=O)Cc3cn(C)c4ccccc34)ccc2O[C@H]1CN(C)Cc1ccc(C(=O)O)cc1,0.077% (inactive)
9,COCC(=O)N1CCCCN2[C@H](CO)[C@H](c3ccc(C#Cc4ccc(OC)cc4)cc3)[C@H]2C1,0.2% (inactive)
10,C[C@@H]1CCCCO[C@H](CN(C)S(=O)(=O)c2cccs2)[C@@H](C)CN([C@@H](C)CO)C(=O)c2cc(NC(=O)NC3CCCCC3)ccc2O1,-0.096% (inactive)
11,CCC(=O)Nc1ccc2c(c1)OC[C@H](C)N(C(=O)Cc1cccnc1)C[C@@H](C)[C@@H](OC)CN(C)C2=O,-0.218% (inactive)
12,CN(C)CCNC(=O)Cc1ccc([N+](=O)[O-])cc1,0.505% (inactive)
13,CCN(C(=O)CSc1nc2ccccc2n1CC)C1CCS(=O)(=O)C1 (stereo not drawn),0.234% (inactive)
14,C[C@@H]1CN([C@H](C)CO)C(=O)c2cc(NS(=O)(=O)c3cccs3)ccc2O[C@@H](C)CCCCO[C@@H]1CN(C)C(=O)c1ccncc1,-0.018% (inactive)
15,CCCNC(=O)N1[C@H](C#N)[C@@H](c2ccccc2)[C@H]1CO,0.065% (inactive)
16,COc1cccc(C2CC(c3ccccc3)=NN2S(=O)(=O)c2ccccc2)c1OC (stereo not drawn),44% (active)
17,Cc1cc(=O)[nH]c(SCC(=O)Nc2ccc(Br)cc2)n1,-0.265% (inactive)
18,CCn1c(SCC(=O)Nc2nccs2)nnc1-c1ccco1,43.5% (active)
19,CCCNC(=O)N1CC(=O)N2[C@H](CO)[C@H](c3ccc(C#Cc4cccc(OC)c4)cc3)[C@H]2C1,0.3% (inactive)
20,CCCC(=O)Nc1ccc2c(c1)C(=O)N(C)C[C@H](OC)[C@@H](C)CN[C@H](C)CO2,-0.019% (inactive)
21,O=C(N[C@H]1C=C[C@@H](CC(=O)N2CCCCC2)O[C@@H]1CO)c1ccc2c(c1)OCO2,-0.043% (inactive)
22,Cc1ccc(NC(=O)C(=O)NCC2CCN(C(=O)c3cccc([N+](=O)[O-])c3)CC2)cc1,0.238% (inactive)
23,CCOC(=O)C1(C)NC(c2ccco2)C2C(=O)N(c3ccccc3)C(=O)C21 (stereo not drawn),0.052% (inactive)
24,COc1ccc(C2c3c(C)nn(-c4ccccc4)c3NC(=O)N2c2ccccc2)cc1 (stereo not drawn),42.9% (active)
